# Screening results deposited in PubChem by National Center for Advancing Translational Sciences (NCATS).
# RXFP1 agonist: agonists of human relaxin receptor RXFP1; Q9HBX9; Potency, µM (titrated, usually from 57.5 µM), for the others: top-dose activation, actives largely listed as activators; AID 2676; HEK293T-RXFP1 cAMP TR-FRET, 30 min; response scale: percent of porcine relaxin response, buffer zero; 370,000 tested, 0.3% active; active means well fitted activation curve with a large enough effect; inconclusive means small, poorly fitted or top-dose-only effect; further: potency means the concentration at half of the fitted maximal effect; on the % scale 0 is the no-effect control and ±100 the full control effect; nearly all actives have a fitted effect of over 60% in size
# Target sequence (Q9HBX9 whole entry, looked up): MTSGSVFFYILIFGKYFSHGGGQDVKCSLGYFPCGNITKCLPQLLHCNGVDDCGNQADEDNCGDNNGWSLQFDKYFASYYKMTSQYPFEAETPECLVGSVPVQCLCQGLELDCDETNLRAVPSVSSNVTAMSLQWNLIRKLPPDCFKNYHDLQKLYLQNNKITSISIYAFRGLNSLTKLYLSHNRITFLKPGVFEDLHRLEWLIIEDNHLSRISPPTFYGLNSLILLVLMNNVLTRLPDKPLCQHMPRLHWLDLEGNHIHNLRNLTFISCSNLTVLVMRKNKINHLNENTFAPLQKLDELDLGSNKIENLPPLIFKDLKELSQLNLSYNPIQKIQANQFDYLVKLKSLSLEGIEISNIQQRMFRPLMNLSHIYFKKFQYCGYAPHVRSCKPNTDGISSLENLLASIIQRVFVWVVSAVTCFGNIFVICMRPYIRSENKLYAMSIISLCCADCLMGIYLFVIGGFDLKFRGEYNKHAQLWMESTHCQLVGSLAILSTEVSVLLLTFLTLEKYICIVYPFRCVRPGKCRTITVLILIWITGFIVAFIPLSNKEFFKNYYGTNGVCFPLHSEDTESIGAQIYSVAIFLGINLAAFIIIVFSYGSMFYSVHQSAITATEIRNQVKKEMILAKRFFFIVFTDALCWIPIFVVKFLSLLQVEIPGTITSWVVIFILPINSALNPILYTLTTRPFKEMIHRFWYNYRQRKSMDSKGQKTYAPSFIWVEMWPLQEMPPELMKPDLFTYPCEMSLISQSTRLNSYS
#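 HEK293T cells stably expressing RXFP1 were pretreated with the PDE4 inhibitor Ro 20174, exposed to compounds for 30 min at 37C, lysed, and cAMP was read by TR-FRET. Data normalized to buffer (basal) and 29 nM porcine relaxin (100%).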
# gsp antag: gsp mutant antagonism; gsp-mutant cells, cAMP HTRF, 30 min; Potency, µM (doses to about 76.9 µM), for the others: at the top dose activity change, negative = inhibition, hits mostly inhibitors; 340,000 tested, 0.4% active; AID 624288; calls by dose curve; cell line not stated here;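 further: intracellular cAMP measured with PDE inhibitor Ro 20-1724 present during compound exposure; potency means the concentration at half of the fitted maximal effect; on the % scale 0 is the no-effect control and ±100 the full control effect; nearly all actives have a fitted effect of over 65% in size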
#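 Cells, 2000/well, grown 16–24 h in DMEM 10% FBS with 0.5 mg/ml G418, then compounds plus […] (300 uM addition stock), 30 min at 37C. cAMP read by HTRF (cAMP-d2 and anti-cAMP antibody-K in lysis buffer) after 30 min RT.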
# RXFP1 antag: antagonists of human relaxin receptor RXFP1; Q9HBX9; HEK293-RXFP1, relaxin-stimulated cAMP HTRF, 30 min; stronger effect = lower value; activity change, negative = inhibition, % at 57.5 µM; 350,000 tested, 0.59% active;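 active means activity change of -60% or lower, but not beyond a set lower limit; inconclusive means change between -60% and -40%, or beyond the set limit; inactive means change above -40%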; further: on the % scale 0 is the no-effect control and ±100 the full control effect
# gsp ag: agonists of gsp mutant (McCune-Albright syndrome) | gsp mutant cells, cAMP HTRF, 30 min | Potency, µM (series often up to 76.9 µM), inactives show at the top dose activation (cAMP increase), hits mostly activators | 340,000 tested, 0.13% active | AID 624287; active means well fitted activation curve with a large enough effect; inconclusive means small, poorly fitted or top-dose-only effect, or another doubt; inactive means no such curve, though single readings can be large or run the other way; cell line not stated here;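 further: phosphodiesterase inhibitor Ro 20-1724 added with compounds to block cAMP breakdown; potency means the concentration at half of the fitted maximal effect; nearly all actives have a fitted effect of over 60% in size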
#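 Cells in DMEM/10% FBS with G418 were pretreated with compounds in DMSO plus […] (300 uM stock) for 30 min at 37C. cAMP was measured by HTRF (cAMP-d2 plus anti-cAMP antibody-K) after 30 min at room temperature.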
# Numbers without * were called inactive; ? = inconclusive; · = no result given; ! = not active in a repeat; [ ] = dose if it differs, or a comment. Sampled rows, rich in hits. Any-hit rate of the full collection: about 0.9%.
SMILES,RXFP1 agonist,gsp antag,RXFP1 antag,gsp ag
COc1ccc(Cn2c(=O)[nH]c3cc(C(=O)NCCC(C)C)ccc3c2=O)cc1,0.8%,·,·,·
O=Nc1c(-c2c(O)[nH]c3cc(Br)ccc23)[nH]c2ccccc12,-0.5%,20µM*,·,·
CCOC(=O)N1CCN(C(=O)CCCN2C(=O)CSc3nc(C)cc(C)c32)CC1,0.4%,50.1µM*,-13.4,17.7%
CC1CCN(S(=O)(=O)c2ccc3c(c2)oc(=O)n3CC(=O)NCc2ccc(F)cc2)CC1,2.5%,·,?,·
Clc1ccc2[nH]c3c(N4CCC5(CC4)OCCO5)ncnc3c2c1,4.1%,35.5µM*,-10.7,9.4%
C/C=C(/C(=C/C)c1ccc(OC(C)=O)cc1)c1ccc(OC(C)=O)cc1,·,·,-12.3,·
N#Cc1c2n(c3c(N)ncnc13)CCCCC2,17.8µM*,12.4%,3.6,45.5%[15.4 µM]
N#Cc1ccsc1NC(=O)CN1CCN(Cc2ccccc2)CC1,1.3%,-4.2%,-4.3,30.4%[15.4 µM]
CC(C)(C)C(=O)COC(=O)c1ccc(N)c([N+](=O)[O-])c1,1.1%,12.8%,-2.2,-15.4%
COc1ccccc1NC(=O)CN1C(=O)C(c2ccc(F)cc2)=NC12CCCCC2,1.1%,·,-14.2,·
O=C(Nc1ccccc1)Nc1ncc([N+](=O)[O-])s1,1.0%,28.2µM*,-17.9,-12.1%[15.4 µM]
COc1ccc(CCNC(=O)CCc2c(C)nc3cc(-c4ccc(Cl)cc4)nn3c2C)c(OC)c1,0.4%,·,·,·
COc1ccc(S(=O)(=O)c2c(Nc3ccc(F)cc3)sc(C(=O)c3ccc4c(c3)OCO4)c2N)cc1,2.8%,·,-1.6,·
CN(C)c1ccc(CN2CCc3nc(N4CCN(c5ccccn5)CC4)ncc3C2)cc1,4.5%,·,-62.7*,·
Cc1ccnc(NC(=O)c2cccc(S(=O)(=O)Nc3ccc(C)cc3C)c2)c1,·,-24.2%,-77.2*,?
CC(=O)Oc1ccc(/C=C2/C(=O)N(c3ccccc3)N=C2C)cc1,-2.3%,-19.4%,-23.6,6.8%[15.4 µM]
COc1ccc(-c2c3c(=O)n(C)c(=O)n(C)c3c3n2-c2ccccc2NC3c2ccc(OC)cc2)cc1 (configuration not stated),-2.9%,·,-11.3,·
O=C(O)C1CCC(Cn2c(SCc3cc(=O)n4cc(Br)ccc4n3)nc3ccsc3c2=O)CC1 (configuration not stated),8.91µM*,·,-3.5,20.8%[15.4 µM]
CCc1nc(SCc2ccc(F)cc2)[nH]c(=O)c1C#N,-0.5%,35.5µM*,-18.2,-11.2%
CNc1snc(C)c1C(=O)OC(C)C(=O)Nc1ccccc1 (configuration not stated),2.6%,-0.9%,-8.8,-26.5%
C/C(N)=C(/C#N)C(=O)CSc1nn(-c2ccc(Cl)cc2)c(=S)s1,10.3%,50.1µM*,-4.8,-8.6%
Cc1ccccc1CS(=O)(=O)c1nnc([C@H](Cc2ccccc2)NC(=O)OC(C)(C)C)o1,-0.3%,22.0%,-66.7*,-58.6%
O=C(Nc1ccc(Oc2ccccc2)cc1)c1ccc(F)c(S(=O)(=O)N2CCN(c3ccccc3F)CC2)c1,0.3%,·,-10.9,·
CSc1nc(-c2ccccc2)c(C#N)c(=O)[nH]1,?,16.3%,36.4,?
CO/N=C(\C(=O)O)c1csc(NC(=O)CCl)n1,·,·,3.8,·
SMILES,RXFP1 agonist,gsp antag,RXFP1 antag,gsp ag
Cc1ccccc1C(=O)N1CCN(c2ccc(NC(=O)c3ccc4c(c3)OCCO4)cc2)CC1,-0.9%,35.5µM*,?,-7.6%[15.4 µM]
N#CCCn1nc(-c2ccccc2)cc1Nc1ccccc1NC(=O)C(F)(F)F,-0.3%,-9.3%,·,9.8%
Cc1cccc(-n2c(-c3ccco3)n[nH]c2=S)c1,29.8%,15.1%,9.2,6.31µM*
CCOC(=O)N1CCN(C(=O)CCS(=O)(=O)c2ccc3c(c2)CC(C)N3C(=O)CC)CC1 (configuration not stated),2.4%,?,-91.6*,9.1%
CCOc1ccc(OCC)c(NS(=O)(=O)c2cc(-c3onc(C)c3C)ccc2OC)c1,-0.4%,·,-4.1,·
Cc1ccc(N(C)C(=O)c2ccc3c(Cl)c4c(nc3c2)CCC4)cc1C,1.5%,?,-88.8*,1.9%
CC(C)Cn1c(=O)c2sccc2n2c(CCCC(=O)NCCc3ccccc3)nnc12,3.9%,·,-3.5,·
CCc1cccc(C)c1NS(=O)(=O)c1ccc2c(c1)NC(=O)C(C)C(=O)N2 (configuration not stated),1.2%,·,-15.6,·
Cc1cc(C)c(/C=C/c2onc(C)c2S(=O)(=O)N2CCC(C(=O)Nc3ccc(Cl)c(C(F)(F)F)c3)CC2)c(C)c1,-2.2%,·,6.9,·
C=C(CC)C(=O)c1ccc(OCC(=O)O)c(Cl)c1Cl,-3.3%,?,-71.3*,·
O=C(c1ccccc1F)N1c2ncnn2C2(CCCCC2)[C@@H]2CCCC[C@@H]21,1.3%,·,-8.0,·
O=S(=O)(/N=S1\CC=CCN1S(=O)(=O)c1ccccc1)c1ccccc1 (configuration not stated),·,50.1µM*,-109.7*,25.5%
CCOC(=O)C(=O)/C(C#N)=C/Nc1ccc(F)cc1,0.0%,5.4%,-0.4,12.4%
CC(=O)Nc1ccc(NC(=O)CSc2nnc3ccc(-c4ccccn4)nn23)cc1,3.7%,0.3%,-106.3*,10.9%[15.4 µM]
CCC1CN(C(=O)N2CCC(C(=O)NCCCc3ccccc3)CC2)c2cc(C)ccc2O1 (configuration not stated),-0.4%,·,-69.5*,·
CCOc1ccccc1-c1nc(SCC(=O)c2ccc(OC)c(Br)c2)n[nH]1,-2.1%,·,-13.6,·
CCCS(=O)(=O)c1nc(S(=O)(=O)c2ccc(C)cc2)c(N2CCN(C)CC2)s1,?,4.7%,5.1,3.16µM*
CC(C(O)c1ccccc1)N(C)CCOC(c1ccccc1)c1ccccc1 (configuration not stated),·,·,-30.7,·
COc1ccc(-c2nc3nc(C)cc(Nc4cccc(C(F)(F)F)c4)n3n2)cc1,31.6µM*,·,-2.2,·
Cc1ccc(Nc2nc3nonc3[nH]c2=O)cc1Cl,0.4%,28.2µM*,-17.6,10.2%
CCc1ccc(NS(=O)(=O)c2ccc3[nH]cc(C(=O)NC4CCCC4)c(=O)c3c2)cc1,4.2%,·,-4.9,·
O=C(N/N=C/c1cn(Cc2ccccc2)c2ccccc12)c1cc(O)cc(O)c1,4.8%,18.9%,17.3,-7.1%
S=c1[nH]nc(-c2ccccc2)c2ccccc12,9.7%,1.9%,-84.2*,?
Cc1onc(-c2ccccc2)c1C(=O)Nc1cccc2nsnc12,?,20.8%,-4.4,35.5µM*
Clc1cccc(CN2CCc3c([nH]c4ccccc34)C2)c1,2.3%,2.8%,-63.8*,-315.2%
CC(C)(C)CC(=O)OCC(=O)[C@@]1(O)CC[C@H]2[C@@H]3CCC4=CC(=O)C=C[C@]4(C)[C@H]3[C@@H](O)C[C@@]21C,·,·,-19.2,·
CCC(=O)N1CCN(c2ccccc2NC(=O)c2ccc(-c3cccc([N+](=O)[O-])c3)o2)CC1,1.0%,5.62µM*,-3.6,-0.6%[15.4 µM]
COc1cc2c(cc1NC(=O)CN(C)Cc1ccc(OC)c(OC)c1)oc1ccccc12,0.8%,39.8µM*,-6.9,5.2%
